The source of these data is the supplement of paper PMC12350171.

Structures are written as SMILES. Structures can show the parent of a compound that is named as a salt. Unmarked numbers belong to inactive results.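 Rule for the calls: active = AUC significantly below DMSO controls by Student t-fit with adjusted P under 0.01; inactive = not significantly reduced.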

For the experiment, the system named is Haemophilus parainfluenzae. Briefly: growth AUC normalised to DMSO control (fraction of control); higher = less growth inhibition, active = hit call of the paper. The note with it: 20 µM. An outline of the steps: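 Pathogens were passaged twice under anaerobic conditions, then inoculated into pre-reduced mGAM plates at a starting OD578 of 0.01, with compound at 20 μM and 1% DMSO, and sealed with breathable membranes. For Haemophilus parainfluenzae, the medium was supplemented with hemin and NAD. OD578 was read every hour for 24 h in three biological replicates. Growth-curve AUC was calculated by the trapezoidal rule up to the exponential-to-stationary transition and normalised to DMSO controls on the same plate.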
For the compound `NNC(=O)c1ccncc1` [Isoniazid], the “growth AUC normalised to DMSO control” value is 1.09.
Next, `CC(=O)NC[C@H]1CN(c2ccc(N3CCOCC3)c(F)c2)C(=O)O1` [Linezolid]: 0.582 (active); `CC(C)NC[C@@H](O)COc1cccc2ccccc12` [(R) Propranolol hydrochloride]: 0.99.
In the case of `C[C@@H](O[C@H]1OCCN(Cc2n[nH]c(=O)[nH]2)[C@H]1c1ccc(F)cc1)c1cc(C(F)(F)F)cc(C(F)(F)F)c1` [Aprepitant], the “growth AUC normalised to DMSO control” value is 0.941.
Next, `O=C(O)CCC(=O)c1ccc(-c2ccccc2)cc1` [Fenbufen]: 0.905.
`COc1ccc(C(=O)NCc2cccnc2)cc1C(=O)NCc1cccnc1` [Picotamide monohydrate]: the “growth AUC normalised to DMSO control” value was 0.997.
On to `Cn1nnc2c(C(N)=O)ncn2c1=O` [Temozolomide], for which the “growth AUC normalised to DMSO control” value was 0.975.
